USP30 block = inhibitors of human USP30 deubiquitinase | Ubiquitin carboxyl-terminal hydrolase 30 (Homo sapiens), Q70CQ3 | purified USP30, Ub-rhodamine cleavage fluorescence | inhibition, % at 25 µM | actives 5.3% (n = 47,000) | AID 1645860, 2021
Target sequence (Q70CQ3 whole entry, looked up): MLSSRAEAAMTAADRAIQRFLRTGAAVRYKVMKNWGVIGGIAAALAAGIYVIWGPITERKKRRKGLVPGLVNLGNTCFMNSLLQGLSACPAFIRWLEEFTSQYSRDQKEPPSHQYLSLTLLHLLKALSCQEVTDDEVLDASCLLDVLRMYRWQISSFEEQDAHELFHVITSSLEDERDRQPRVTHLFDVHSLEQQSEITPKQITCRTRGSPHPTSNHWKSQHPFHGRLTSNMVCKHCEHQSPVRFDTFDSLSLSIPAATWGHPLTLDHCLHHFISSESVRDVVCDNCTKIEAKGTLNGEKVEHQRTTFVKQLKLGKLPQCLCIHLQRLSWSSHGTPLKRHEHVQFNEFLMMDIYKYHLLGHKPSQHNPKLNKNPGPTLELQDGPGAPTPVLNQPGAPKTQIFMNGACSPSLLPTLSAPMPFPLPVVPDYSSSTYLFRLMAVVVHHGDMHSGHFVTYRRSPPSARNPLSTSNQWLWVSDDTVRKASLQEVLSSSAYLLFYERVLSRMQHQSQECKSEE
USP28 inh = inhibitors of human USP28 deubiquitinase. Ubiquitin carboxyl-terminal hydrolase 28 (Homo sapiens), Q96RU2. purified USP28, Ub-rhodamine cleavage fluorescence, 30 min. inhibition, % at 25 µM. actives 3% (n = 47,000)
USP17 inh = inhibitors of human USP17 deubiquitinase. purified USP17, Ub-rhodamine cleavage fluorescence, 3 h. actives 6.5% (n = 47,000). Ubiquitin carboxyl-terminal hydrolase 17-like protein 5 (Homo sapiens), A8MUK1. inhibition, % at 50 µM. AID 1645855, 2021
OTUD3 inh = inhibitors of human OTUD3 deubiquitinase; OTU domain-containing protein 3 (Homo sapiens), Q5T2D3; purified OTUD3, Ub-rhodamine fluorescence, 2 h; inhibition, % at 25 µM; AID 1645858, 2021; actives 0.7% (n = 47,000)
Active calls of the source: *; x = not tested or not shown. Compounds with a hit are over-represented: about 11% of the library has one in this group of screens. Rule as the data show it: active = inhibition above about 30%; inactive = the rest.

SMILES	USP30 block	USP28 inh	USP17 inh	OTUD3 inh
Cc1ccccc1Cn1cc(SCC(=O)Nc2ccc3c(c2)OCCO3)c2ccccc21	35.3*	50.3*	11.3	22.5
CC(=O)c1c(C)[nH]c(C(=O)N2CC(=O)N(CCc3ccccc3)C(=O)C2)c1C	-10.3	-2.7	-7.8	-5.8
COc1ccccc1CC(=O)N(C)C(c1ccccc1)c1ccccc1	51.9*	25.6	27.2	35.1*
COc1cccc(C(=O)Nc2nc(-c3nnn(-c4ccc(C)c(F)c4)c3C)ns2)c1	95.0*	64.3*	61.5*	29.1
O=C(/C=C/c1ccccc1)Nc1c2c(nc3c1CCC3)CCCC2	39.7*	10.6	20.9	8.6
Cc1cc(NC(=O)CSc2nccn2-c2ccc(F)cc2)no1	12.8	4.9	1.0	11.4
O=C1CCCC[C@]2(CN(Cc3cccc(OCc4ccccn4)c3)C[C@H]2c2ccccn2)N1	-21.0	-9.0	-7.9	-0.2
COc1ccc(CNC(=O)c2cc(C3CC3)nc3c2cnn3C(C)C)cc1	-58.2	17.6	-16.3	-17.3
CC(C)OCCCn1c(=O)c2ccccc2n2c(CCC(=O)NCc3ccc4c(c3)OCO4)nnc12	40.5*	19.1	28.6	20.6
Cc1ccc([N+](=O)[O-])cc1NC(=O)CCN1C(=O)c2ccccc2S1(=O)=O	48.6*	7.4	30.8*	7.0
CC1(C)Cc2c(c(N3CCOCC3)nc3sc4c(NCCCN5CCOCC5)ncnc4c23)CO1	-1.8	-9.0	-1.0	-7.7
COc1ccc(CCN2CC(=O)N3CCc4c([nH]c5ccccc45)C3(C)C2=O)cc1OC (configuration not stated)	-17.0	-18.1	-22.0	-25.0
Cc1ccc(C(=O)CN2C(=O)c3ccccc3OC(C(C)C)C2=O)cc1 (configuration not stated)	4.3	-2.8	2.7	0.0
CC(=O)N1CCCC(c2nc(C)cc(-c3ccccc3C(=O)O)n2)C1 (configuration not stated)	0.7	-4.3	-3.9	-2.2
COCCCn1cnc2c([nH]c3ccc(Br)cc32)c1=O	x	x	65.3*	3.7
O=C1C[C@@H]2O[C@H](CNC(=O)[C@@H]3CN(CCN3C(=O)C3CCOCC3)C(=O)[C@@H]3C[C@@H](CN3CC3CCCCC3)N1)[C@@H](O)[C@H]2O	-172.2	-13.5	-28.5	-8.4
CC(=O)N1[C@@H](CNC(=O)Cc2ccc(F)c(F)c2)C[C@@]2(C)[C@@H](O)CCCC[C@@H]12	10.4	5.0	3.7	0.4
O=C(c1ccc(F)cc1)N(CCc1ccccc1)c1nc2ccccc2s1	17.3	10.5	11.1	12.6
Cc1ccc(-c2nccn3cc(C(=O)NCCc4ccccn4)nc23)cc1	-27.2	-11.2	-16.5	-7.9
O=C(c1nnn(-c2ccccc2F)c1-c1ccccn1)N1CCSCC1	-59.4	-12.1	-19.3	-16.7
Cc1noc(C)c1CN1CCC(NC(=O)c2ccc(F)cc2F)C1 (configuration not stated)	-13.2	-0.1	-3.9	5.5
O=C1CN(C(=O)c2ccc(Cl)cc2)CC(O)CN1CCCc1ccccc1 (configuration not stated)	8.8	1.8	4.9	0.4
COc1ccc(Cn2cc(-c3ccc(Cl)cc3)cc(C#N)c2=O)cc1	41.5*	17.0	13.8	15.7
CN(C)CCc1cc2c(c3c1ccc1ccccc13)OCO2	31.3*	74.7*	16.6	3.1
Cc1ccc(Cl)c(-n2nnc(C(=O)Nc3ccccc3C#N)c2C)c1	30.2*	6.3	56.1*	-4.6
SMILES	USP30 block	USP28 inh	USP17 inh	OTUD3 inh
Cc1ccc(C)c(Cn2nnc3c(=O)[nH]c(C4CCN(S(=O)(=O)c5ccc(S(=O)(=O)N6CCOCC6)cc5)CC4)nc32)c1	33.2*	15.5	40.4*	26.8
CCc1nnc(-c2nnc(NC3CCN(C)CC3)c3ccccc23)o1	31.8*	16.9	12.3	21.8
COc1ccc(Cl)c(NC(=O)C2CC(=O)Nc3cc(-c4ccccc4)nn32)c1 (configuration not stated)	21.6	29.0	56.7*	12.3
Cc1c(C(=O)Nc2ccc(Cl)cc2)nnn1-c1ccc(F)cc1	23.0	10.4	25.8	5.4
O=C(NCC(c1ccco1)N1CCCC1)c1ccccc1Cl (configuration not stated)	-14.9	-5.3	-9.2	-5.0
CC(C)Cn1c(=O)[nH]c2c(C(=O)N3CCCCC3)snc2c1=O	-7.4	0.1	-3.6	-4.4
Cc1nc2sc3c(NCC(C)C)ncnc3c2c2c1COC(C)(C)C2	17.8	13.5	42.7*	-0.1
COCCCn1c(C(=O)NCc2ccc(F)cc2)cc2c(=O)n3ccccc3nc21	-25.5	-14.2	37.8*	-2.6

High-throughput results deposited in PubChem BioAssay by Buhrlage Lab, Dana-Farber Cancer Institute and Novartis Institutes for BioMedical Research (Cambridge, Mass).
